PubChem BioAssay (NCATS)
Results filed as inconclusive are left out. Activity calls are given as the source filed them. The call rests on the fitted dose curve; in most records, active means well fitted inhibition curve with a large enough effect; inconclusive means small, poorly fitted or top-dose-only effect; inactive means flat fitted curve, though single readings scatter.

How the values were obtained:
[1] = target: Glutathione peroxidase 1 (Homo sapiens) (UniProt P07203); assay: Primary qHTS Assay for Inhibitors of Recombinant Selenoprotein Glutathione Peroxidase 1 (GPX1) (AID 1845191); further: nearly all actives have a fitted effect of over 65% in size; on activity, negative = inhibition: on the % scale 0 is the no-effect control and ±100 the full control effect
Chain of Glutathione peroxidase 1 (Homo sapiens) (P07203 whole entry, looked up): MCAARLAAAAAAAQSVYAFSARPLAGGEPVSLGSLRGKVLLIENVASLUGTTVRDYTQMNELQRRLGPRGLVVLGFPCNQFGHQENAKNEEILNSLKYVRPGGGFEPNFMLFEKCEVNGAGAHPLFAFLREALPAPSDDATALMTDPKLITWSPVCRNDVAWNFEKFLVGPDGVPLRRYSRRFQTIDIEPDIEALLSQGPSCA
Procedure, shortened: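 GR-coupled readout: NADPH consumption tracked by fluorescence, ex 340/em 450 nm, at t=0 and after 15 min at RT. Final mix 10 nM GPX1, 1 mM GSH, 0.5 mM CHP, 0.5 mM NADPH, 100 nM GR, 0.01% BSA, following 30 min enzyme–compound preincubation.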

[2] = target: Phospholipid hydroperoxide glutathione peroxidase GPX4 (Homo sapiens) (UniProt P36969); assay: Primary qHTS Assay for Inhibitors of Recombinant Selenoprotein Glutathione Peroxidase 4 (GPX4) (AID 1845192); further: nearly all actives have a fitted effect of over 65% in size
Chain of Phospholipid hydroperoxide glutathione peroxidase GPX4 (Homo sapiens) (P36969 whole entry, looked up): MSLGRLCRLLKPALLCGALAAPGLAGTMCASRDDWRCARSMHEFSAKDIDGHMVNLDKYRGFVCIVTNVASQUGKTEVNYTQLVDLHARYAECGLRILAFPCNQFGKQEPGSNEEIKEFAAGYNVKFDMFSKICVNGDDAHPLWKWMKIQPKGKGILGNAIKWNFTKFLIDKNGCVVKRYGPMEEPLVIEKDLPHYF
Procedure, shortened: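 Steps: GPX4 plus compound, 30 min RT; add GR/GSH/NADPH master mix; start with cumene hydroperoxide; read 340/450 nm fluorescence at 0 and 15 min. Finals were 200 nM GPX4, 1 mM GSH, 0.5 mM CHP, 0.5 mM NADPH, 100 nM GR.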

[3] = qHTS profiling for inhibitors of Plasmodium falciparum proliferation (AID 504749);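 further: 0% = DMSO vehicle and full inhibition = artemisinin control; nearly all actives have a fitted effect of over 60% in size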; settings: P. falciparum in erythrocytes, SYBR Green DNA, 72 h
Procedure, shortened: (§1)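 SYBR Green fluorescence (ex 485 nm, em 535 nm) reports parasite DNA after 72 h compound exposure of infected red cells at 0.3% parasitemia, 2.5% hematocrit; signal normalized to 0.29 uM artemisinin and vehicle wells.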

3D7 = assay: as above; settings: P. falciparum in erythrocytes, SYBR Green DNA, 72 h; series mostly up to 28.7 µM
Procedure, shortened: as §1

7G8 = assay: as above; settings: P. falciparum in erythrocytes, SYBR Green DNA, 72 h; series mostly up to 28.7 µM
Procedure, shortened: as §1

AA1029 = assay: as above; settings: P. falciparum in erythrocytes, SYBR Green DNA, 72 h; series mostly up to 28.7 µM
Procedure, shortened: as §1

AS120 = assay: as above; settings: P. falciparum in erythrocytes, SYBR Green DNA, 72 h; series mostly up to 28.7 µM
Procedure, shortened: as §1

ATS189 = assay: as above; settings: P. falciparum in erythrocytes, SYBR Green DNA, 72 h; series mostly up to 28.7 µM
Procedure, shortened: as §1

[4] = at 28.7 µM (top of the series), parasite line A
[5] = at 28.7 µM (top of the series), parasite line B

O=C(O)CCCc1ccccc1
inactive: Potency [1] | Potency [2] | activity, negative = inhibition [3, 4] 3.34% | activity, negative = inhibition [3, 5] -0.114% | Potency (3D7) | Potency (7G8) | Potency (AA1029) | Potency (AS120) | Potency (ATS189)

Cc1cccc(Nc2ccccc2C(=O)O)c1C
inactive: Potency [1] | Potency [2] | activity, negative = inhibition [3, 4] -4.38% | activity, negative = inhibition [3, 5] 15.2% | Potency (3D7) | Potency (7G8) | Potency (AA1029) | Potency (AS120) | Potency (ATS189)

CCCCCCCCCCCCCCCCCCO
inactive: Potency [1] | Potency [2] | activity, negative = inhibition [3, 4] 2.93% | activity, negative = inhibition [3, 5] 2.31% | Potency (3D7) | Potency (7G8) | Potency (AA1029) | Potency (AS120) | Potency (ATS189)

CN1CCCN=C1COC(=O)C(O)(c1ccccc1)C1CCCCC1 (stereo not given)
inactive: Potency [1] | Potency [2] | activity, negative = inhibition [3, 4] 2.78% | activity, negative = inhibition [3, 5] -4.74% | Potency (3D7) | Potency (7G8) | Potency (AA1029) | Potency (AS120) | Potency (ATS189)

NS(=O)(=O)c1cc2c(cc1C(F)(F)F)NCNS2(=O)=O
inactive: Potency [1] | Potency [2] | activity, negative = inhibition ([3]; at 12.8 µM (top of the series), parasite line A) 2.71% | activity, negative = inhibition ([3]; at 12.8 µM (top of the series), parasite line B) 5.88% | Potency (3D7) | Potency (7G8) | Potency (AA1029) | Potency (AS120) | Potency (ATS189)

C=CCNC(N)=S
inactive: Potency [1] | Potency [2] | activity, negative = inhibition [3, 4] 5.67% | activity, negative = inhibition [3, 5] -1.15% | Potency (3D7) | Potency (7G8) | Potency (AA1029) | Potency (AS120) | Potency (ATS189)

OCc1ccc(Cl)cc1Cl
inactive: Potency [1] | Potency [2] | activity, negative = inhibition [3, 4] -3.83% | activity, negative = inhibition [3, 5] -17.4% | Potency (3D7) | Potency (7G8) | Potency (AA1029) | Potency (AS120) | Potency (ATS189)

COc1ccccc1OC(=O)Oc1ccccc1OC
inactive: Potency [1] | Potency [2] | activity, negative = inhibition [3, 4] -1.25% | activity, negative = inhibition [3, 5] 5.57% | Potency (3D7) | Potency (7G8) | Potency (AA1029) | Potency (AS120) | Potency (ATS189)

NS(=O)(=O)c1cc(-c2nn[nH]n2)c(NCc2cccs2)cc1Cl
inactive: Potency [1] | Potency [2] | activity, negative = inhibition [3, 4] 0.998% | activity, negative = inhibition [3, 5] 13.7% | Potency (3D7) | Potency (7G8) | Potency (AA1029) | Potency (AS120) | Potency (ATS189)

COC(=O)c1ccc(O)cc1
inactive: Potency [1] | Potency [2] | activity, negative = inhibition [3, 4] 3.79% | activity, negative = inhibition [3, 5] 9.44% | Potency (3D7) | Potency (7G8) | Potency (AA1029) | Potency (AS120) | Potency (ATS189)
